MLL AF4-AF9 inh = blocks AF4 peptide binding to human AF9; P42568; AlphaScreen, biotin-AF4 peptide binding to FLAG-AF9; inhibition, % at 10 µM; actives 0.47% (n = 350,000);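 active = every replicate reaching a set inhibition limit, whatever the replicate mean, cut at about 25% in these data; inconclusive = mean inhibition reaches that limit but some replicates miss it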;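 note: 0% = plate neutral control median and 100% = total signal loss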
FGF22 binding = FGF22 (human) thermal shift binding. recombinant FGF22 thermal shift, SYPRO orange fluorescence; percent of sucrose octasulfate shift, DMSO zero. Q9HCT0. activity (Tm shift, normalised), % at 9.99 µM. actives 1.5% (n = 340,000);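 active = mean Tm shift, scaled 0 neutral to 100 positive control, at about 1.3% or above, every replicate too, limit read from the data; inconclusive = no clear call, values can overlap the other calls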
Target sequence (Q9HCT0 whole entry, looked up): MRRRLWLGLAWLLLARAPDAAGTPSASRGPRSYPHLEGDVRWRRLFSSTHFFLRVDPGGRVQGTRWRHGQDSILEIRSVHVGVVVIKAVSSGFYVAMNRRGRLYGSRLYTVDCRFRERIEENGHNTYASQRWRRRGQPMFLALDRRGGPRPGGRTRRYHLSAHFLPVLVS
DENV2 CPE = inhibitors of DENV2 cytopathic effect; CPE inhibition, % at 9.99 µM; actives 1.7% (n = 350,000); DENV2-infected cells, cytopathic effect rescue, plate reader; AID 651640; in the data active = CPE inhibition above about 20%, passing the limit was not always enough; inconclusive = no clear call, values can overlap the other calls; tested in BHK-21 cells;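 note: 0% = median of neutral control wells and 100% = median of positive control wells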
RAD52 anneal inh = inhibitors of human RAD52 DNA annealing | P43351 | AID 651710 | actives 0.46% (n = 360,000) | inhibition, % at 18.7 µM | recombinant RAD52 DNA annealing, FRET fluorescence;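 active = every replicate showing at least 50% inhibition; inconclusive = mean inhibition at least 50% but not in every replicate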
Target sequence (P43351 whole entry, looked up): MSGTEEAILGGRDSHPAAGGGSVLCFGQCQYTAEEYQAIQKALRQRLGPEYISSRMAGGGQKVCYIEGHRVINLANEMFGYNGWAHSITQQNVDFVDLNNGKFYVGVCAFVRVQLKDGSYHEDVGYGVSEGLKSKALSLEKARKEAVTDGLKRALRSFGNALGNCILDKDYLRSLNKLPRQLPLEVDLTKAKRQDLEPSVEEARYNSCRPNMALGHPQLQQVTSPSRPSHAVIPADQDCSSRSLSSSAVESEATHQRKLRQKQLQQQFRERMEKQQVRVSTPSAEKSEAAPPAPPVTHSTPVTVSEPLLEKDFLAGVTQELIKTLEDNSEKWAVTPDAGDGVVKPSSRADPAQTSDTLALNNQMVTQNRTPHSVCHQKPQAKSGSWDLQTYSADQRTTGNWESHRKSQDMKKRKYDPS
ERAP1 inh = inhibitors of human ERAP1 aminopeptidase. Q9NZ08. recombinant ERAP1, Leu-AMC fluorescence, 60 min. inhibition, % at 10.7 µM. actives 0.15% (n = 340,000). AID 652197;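 active = mean replicate inhibition of at least 30%, or all replicates individually reaching that 30% level; inactive = mean below 30% and not every replicate reaching it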;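 note: 0% = neutral control wells and 100% = L-leucinethiol positive control wells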
DNA binder FP = binds DNA, flagging false RAD52 inhibitor hits | AC50, µM | actives 8% (n = 1,000) | shares compounds with RAD52 anneal inh | Salmon sperm DNA/acridine orange FP displacement, DNA binding;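 active = fitted half-maximal concentration for signal loss at or below twice the highest dose tested, in every separate run, actives reach about 64 µM in these data; inconclusive = runs disagree, or flat partial signal loss, or poor fit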
An asterisk follows results filed as active; i = inactive; ? = inconclusive; / = no result given. An excerpt weighted towards active compounds, which were near 4% of everything screened.

SMILES | MLL AF4-AF9 inh | FGF22 binding | DENV2 CPE | RAD52 anneal inh | ERAP1 inh | DNA binder FP
CC(=O)N(C)C[C@H]1Oc2cc(-c3ccncc3)ccc2S(=O)(=O)N([C@H](C)CO)C[C@H]1C | -1.3 | -0.4 | 14.2 | -6.9 | 2.9 | /
Cc1ccc(S(=O)(=O)N2C[C@H](O)COC[C@H]3O[C@@H](CC(=O)NCC4CCCCC4)CC[C@@H]32)cc1 | 3.3 | 0.0 | 2.2 | 33.8 | 4.4 | /
N=C(N)c1ccc(N=Nc2c(O)ccc3c2[nH]c2ccccc23)cc1 | 32.1* | 0.2 | 6.2 | 102.4* | 14.0 | i
COC(=O)C1=C(C)N(Cc2ccc(C(F)(F)F)cc2)C(=NCc2ccc(C(F)(F)F)cc2)NC1c1ccccc1 (stereo not drawn) | / | 0.0 | -4.0 | 58.8* | 3.1 | i
COCC(=O)Nc1ccc2c(c1)C(=O)N(C)C[C@@H](OC)[C@@H](C)CN(CC1CC1)[C@H](C)CO2 | -0.1 | 0.1 | 1.8 | 11.1 | -1.7 | /
Cc1ccnc2nc(C(=O)OCC(=O)NCc3cccc(Cl)c3)nn12 | -2.0 | 0.2 | 9.2 | -4.3 | 5.8 | /
C[C@@H]1CN([C@@H](C)CO)C(=O)c2cc(NC(=O)NC3CCCCC3)ccc2O[C@@H](C)CCCCO[C@@H]1CN(C)C(=O)c1ccncc1 | / | -0.2 | -7.5 | / | / | /
CCN(CC)CCN1CCN(c2cncc(-c3cccc(N)c3)n2)CC1 | 22.9 | 0.1 | -4.2 | 99.0* | -4.4 | i
NCC12CC3CC(C1)CC(c1ccc(Br)cc1)(C3)C2 | 7.6 | -0.2 | 6.7 | 56.6* | 3.8 | i
CN1CCN(C(=O)C[C@@H]2CC[C@H]3[C@@H](COC[C@@H](O)CN3C(=O)Nc3ccc(F)cc3)O2)CC1 | -3.3 | -0.2 | 1.0 | -5.5 | 0.5 | /
CN1CCN(CC(O)COC(c2ccc(Cl)cc2)c2ccc(Cl)cc2)CC1 (stereo not drawn) | 9.6 | 0.0 | 0.7 | 28.1 | -3.8 | /
CCCNC(=O)N1CCC2(CC1)CN(Cc1ccc(F)cc1)[C@@H](CO)c1[nH]c3cc(OC)ccc3c12 | -17.8 | 0.0 | 10.1 | -21.3 | -1.8 | /
CCOc1ccc2[nH]c3c(c2c1)CNCC3 | 21.3 | 0.0 | -7.5 | 55.2* | 19.6 | i
CCCCCCCCCCCCCCCC(O)C[N+](C)(C)CCO (stereo not drawn) | 3.3 | 0.0 | 7.2 | 80.1* | 50.3* | 35.4µM*
C[C@@H]1CCCCO[C@@H](CN(C)Cc2ccncc2)[C@@H](C)CN([C@@H](C)CO)C(=O)c2cc(NS(=O)(=O)c3cn(C)cn3)ccc2O1 | -0.9 | 0.1 | 0.7 | -0.1 | -1.6 | /
COc1cc2nc(Nc3ccc(F)cc3)nc(N)c2cc1OC | 12.7 | 0.6 | -4.1 | 61.7* | -5.3 | 59.3µM*
CN(C)Cc1cn(CC[C@@H]2CC[C@H](N)[C@H](CO)O2)nn1 | -1.3 | -0.1 | -0.8 | -8.8 | 2.6 | /
O=C(CN1CCOCC1)NCC[C@H]1CC[C@H](NC(=O)Nc2ccc(F)cc2)[C@@H](CO)O1 | 0.8 | -0.5 | 5.7 | -5.2 | -1.6 | /
CN(C)c1cccc2cccc(N(C)C)c12 | / | 0.0 | -2.7 | 93.4* | 3.4 | i
COc1ccc(Nc2cc(C)nc3ccc(OC)cc23)cc1 | -9.1 | 0.1 | 19.4 | 55.5* | 3.4 | i
NCCCCCc1cn(CC(=O)NCCCCCCCCCCC(=O)N2CCNCC2)nn1 | 12.9 | 0.0 | -9.6 | 55.3* | / | i
CCN1CCN(c2ccc(N=Cc3ccc(O)cc3O)cc2)CC1 | 13.6 | 0.4 | 11.6 | 91.1* | 1.9 | i
COc1ccccc1-c1cn(CC[C@@H]2CC[C@H](NS(=O)(=O)c3ccccc3C)[C@H](CO)O2)nn1 | -8.9 | 0.1 | -4.4 | 14.1 | -3.2 | /
CCC(=O)NC(c1ccc(OC)cc1)c1c(O)ccc2ccccc12 (stereo not drawn) | -3.4 | -0.3 | -1.6 | -7.9 | -4.1 | /
Cc1cccc(/C=C/C(=O)c2ccc(NC3=NCCCS3)cc2)c1 | 12.8 | -0.3 | 3.7 | 54.4* | 34.7* | i
SMILES | MLL AF4-AF9 inh | FGF22 binding | DENV2 CPE | RAD52 anneal inh | ERAP1 inh | DNA binder FP
C[C@H](CO)N1C[C@H](C)[C@@H](CN(C)C(=O)c2cccnc2)Oc2cc(-c3cccc(C#N)c3)ccc2S1(=O)=O | 4.1 | 0.2 | -8.3 | -17.2 | -1.4 | /
Cn1nccc1NC(=O)Nc1ccc(Cl)cc1 | -8.8 | -0.1 | 11.2 | -6.2 | 5.2 | /
Cc1coc2cc3oc(=O)c(CCC(=O)NCCCn4ccnc4)c(C)c3cc12 | 2.0 | 0.0 | -12.3 | -12.3 | 2.1 | /
Cc1ccccc1OCC(O)CNC1CCC(NCC(O)COc2ccccc2C)CC1 (stereo not drawn) | 20.6 | -0.3 | -1.1 | -14.5 | 0.2 | i
O=S(=O)(NC[C@@H]1CC[C@@H]2[C@@H](CN2Cc2cccc(-c3ccccn3)c2)O1)c1ccccc1 | -1.5 | / | -5.2 | -5.0 | 1.5 | /
COc1cc2ccccc2cc1C(=O)N(CCN(C)C)c1nc2c(C)cccc2s1 | 15.4 | -0.1 | 11.2 | 54.7* | -2.5 | i
O=S(=O)(NCc1ccccn1)c1cc(Cl)ccc1Cl | 5.1 | 0.0 | -12.1 | -18.8 | 0.3 | /
Cc1ccc(S(=O)(=O)N[C@@H]2CC[C@H](CCNC(=O)C3CC3)O[C@H]2CO)cc1 | -3.0 | 0.5 | 0.9 | 5.1 | -3.9 | /
CN1CCN(CCCNC(=O)c2ccc(/C=C3/Sc4ccccc4N(Cc4cccc(Cl)c4)C3=O)cc2)CC1 | 27.4* | 0.0 | -16.4 | 68.1* | 5.3 | i
CCN(CC)CCNC(=O)c1cc(-c2ccco2)nc2ccccc12 | 6.4 | 0.4 | -5.2 | 77.8* | 6.3 | i
CN1CCN(CCCNC(=O)c2ccc(/C=C3\Sc4ccccc4N(Cc4ccc(F)cc4)C3=O)cc2)CC1 | 21.6 | -0.2 | 6.8 | 92.0* | 1.4 | i
CCOC(=O)c1c(NC(=O)c2ccc(S(=O)(=O)N3CCOCC3)cc2)sc2c1CCN(C)C2 | 13.8 | 0.0 | -2.8 | 59.2* | 5.0 | i
COc1cc2nc(Nc3ccc(C)c(Cl)c3)nc(N)c2cc1OC | 32.9* | 0.2 | 3.9 | 73.1* | 7.8 | i
CN(C)CCNC(=O)c1csc(Nc2cccc3ccccc23)n1 | 14.9 | -0.5 | 1.8 | 50.9* | -0.5 | i
CCS(=O)(=O)NCC[C@H]1CC[C@H](NC(=O)C2CC2)[C@@H](CO)O1 | -6.2 | / | 6.9 | -16.4 | -2.7 | /
COc1ccc(OC)c2sc(N(CCN(C)C)C(=O)c3ccc4ccccc4c3)nc12 | 27.9* | -0.1 | 0.2 | 93.2* | -0.9 | i
O=C(NC1CCCCC1)N[C@@H]1C=C[C@H](CC(=O)N2CCOCC2)O[C@H]1CO | -0.5 | -0.5 | -7.3 | 13.7 | -1.8 | /
Cc1cccc2sc(N(CCCN(C)C)C(=O)COc3ccc(Cl)cc3)nc12 | 16.2 | 0.1 | -2.9 | 50.3* | 0.0 | i
CO[C@@H]1CN(C)C(=O)c2ccc(NS(=O)(=O)c3cn(C)cn3)cc2OC[C@H](C)N(CC2CC2)C[C@H]1C | -2.3 | -0.3 | 11.6 | 10.2 | -0.1 | /
Nc1nc(N)c2c(ccc3nccc32)[nH]1 | 3.4 | 0.0 | -0.5 | 77.2* | -1.0 | i

Assay outcomes as filed in PubChem BioAssay.
